Calls of active or inactive are those of the source. Unless noted, how the calls were made is not given here.
Columns and labels:
[1] = anti-His antibody binders, primary screen, artefact control for SMM control protein annotation, biochemical, small-molecule microarray, 635 nm fluorescence (AID 1128); conditions: anti-His Alexa647 antibody binding, higher = more signal;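 further: score merges feature fluorescence with signal-to-noise for each printed compound spot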
[2] = tested on: Human papillomavirus type 1a E7 protein (residues 1-88); assay: HPV1a E7 small-molecule binders, primary screen, biochemical, small-molecule microarray, residues 1-88, 635 nm (AID 1129); conditions: small-molecule microarray binding, fluorescence 635 nm; higher = more signal
[3] = target: Focal adhesion kinase 1 (Homo sapiens) (UniProt Q05397); assay: small-molecule microarray binders of FAK, primary screen, biochemical, 635/667 nm fluorescence, BSA, DTT (AID 1130); conditions: PTK2 binding, 635 nm fluorescence, higher = more signal;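 further: composite of spot emission at 667 nm and signal to noise over triplicate slides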
Chain of Focal adhesion kinase 1 (Homo sapiens) (Q05397 whole entry, looked up): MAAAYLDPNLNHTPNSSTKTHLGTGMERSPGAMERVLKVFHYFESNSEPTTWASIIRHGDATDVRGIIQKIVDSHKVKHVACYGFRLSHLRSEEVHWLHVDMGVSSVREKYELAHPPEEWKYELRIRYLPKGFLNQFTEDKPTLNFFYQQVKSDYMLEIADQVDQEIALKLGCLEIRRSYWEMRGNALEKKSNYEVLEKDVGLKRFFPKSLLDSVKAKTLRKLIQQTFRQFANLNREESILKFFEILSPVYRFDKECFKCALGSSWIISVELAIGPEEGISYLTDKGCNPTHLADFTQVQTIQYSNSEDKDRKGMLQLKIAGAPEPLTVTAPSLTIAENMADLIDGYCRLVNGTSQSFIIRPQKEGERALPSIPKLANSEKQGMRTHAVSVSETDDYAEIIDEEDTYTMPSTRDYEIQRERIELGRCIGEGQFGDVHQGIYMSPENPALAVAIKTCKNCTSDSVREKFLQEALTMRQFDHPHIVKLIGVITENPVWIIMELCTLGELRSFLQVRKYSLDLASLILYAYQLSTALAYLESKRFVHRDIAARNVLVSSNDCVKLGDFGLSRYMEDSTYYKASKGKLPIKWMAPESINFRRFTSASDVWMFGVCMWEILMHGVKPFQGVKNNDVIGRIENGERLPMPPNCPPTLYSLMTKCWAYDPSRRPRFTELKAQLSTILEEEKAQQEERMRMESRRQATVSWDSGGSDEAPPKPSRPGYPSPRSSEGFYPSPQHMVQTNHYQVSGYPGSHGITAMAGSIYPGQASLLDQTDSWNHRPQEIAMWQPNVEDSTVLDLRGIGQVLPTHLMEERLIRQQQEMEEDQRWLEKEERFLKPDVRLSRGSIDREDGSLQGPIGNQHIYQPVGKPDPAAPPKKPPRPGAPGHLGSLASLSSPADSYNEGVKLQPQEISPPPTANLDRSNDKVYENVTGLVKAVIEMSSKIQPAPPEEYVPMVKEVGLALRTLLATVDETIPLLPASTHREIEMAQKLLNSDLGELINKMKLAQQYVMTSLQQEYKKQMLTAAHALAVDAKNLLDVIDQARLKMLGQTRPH

[4] = tested on: Fibrinogen (Alexa647-labelled); assay: fibrinogen binders on compound microarrays, profiling panel, artefact control for SMM control-protein annotation, biochemical, small-molecule microarray, 635/667 nm fluorescence (AID 1131); conditions: fibrinogen-A647 binding fluorescence, higher = more signal;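 further: z-score merges 667 nm fluorescence with per-spot signal-to-noise over triplicate slides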
[5] = target: Follistatin (Homo sapiens) (UniProt P19883); assay: follistatin binders on small-molecule microarrays, primary screen, biochemical, small-molecule microarray, 635/667 nm fluorescence (AID 1132); conditions: FST binding, 635 nm fluorescence, higher = more signal
Chain of Follistatin (Homo sapiens) (P19883 whole entry, looked up): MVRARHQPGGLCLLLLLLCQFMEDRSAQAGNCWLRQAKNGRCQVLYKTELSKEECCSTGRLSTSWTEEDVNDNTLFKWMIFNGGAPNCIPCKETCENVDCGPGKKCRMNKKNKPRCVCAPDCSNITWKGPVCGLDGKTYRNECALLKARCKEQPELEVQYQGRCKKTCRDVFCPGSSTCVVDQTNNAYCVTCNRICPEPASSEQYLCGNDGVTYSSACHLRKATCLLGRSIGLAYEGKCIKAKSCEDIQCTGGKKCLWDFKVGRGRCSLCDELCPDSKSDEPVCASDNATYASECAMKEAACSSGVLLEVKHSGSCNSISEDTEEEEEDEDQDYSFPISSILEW

[6] = target: Fibroblast growth factor 2 (Homo sapiens) (UniProt P09038); assay: FGF2 binders on small-molecule microarrays, primary screen, biochemical, small-molecule microarray, 635/667 nm fluorescence (AID 1133); conditions: small-molecule microarray binding, FGF2, fluorescence 635/667; higher = more signal
Chain of Fibroblast growth factor 2 (Homo sapiens) (P09038 whole entry, looked up): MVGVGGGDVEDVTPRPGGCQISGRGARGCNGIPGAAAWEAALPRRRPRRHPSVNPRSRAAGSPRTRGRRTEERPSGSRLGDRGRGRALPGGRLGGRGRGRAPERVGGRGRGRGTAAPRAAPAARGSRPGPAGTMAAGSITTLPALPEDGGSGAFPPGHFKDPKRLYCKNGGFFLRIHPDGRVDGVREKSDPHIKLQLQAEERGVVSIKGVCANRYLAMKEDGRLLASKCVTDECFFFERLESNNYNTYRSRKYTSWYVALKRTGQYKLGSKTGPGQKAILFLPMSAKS

[7] = mitochondrial membrane potential change in A549 cells, profiling panel, cell-based, JC-1 fluorescence, basal, 24 h, 100 nL (AID 1138); conditions: higher = more signal;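 further: A549 lung adenocarcinoma cells under basal conditions with no added stimulus; test concentration not given here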
Lefty1 = Lefty1 binders on small-molecule microarrays, primary screen, biochemical, small-molecule microarray, 635/667 nm fluorescence (AID 1139); conditions: small-molecule microarray binding, fluorescence 635/667; higher = more signal
[8] = tested on: wheat germ agglutinin (Triticum aestivum), Alexa647-labelled; assay: wheat germ agglutinin binders on compound microarrays, profiling panel, artefact control for SMM control-protein annotation, biochemical, small-molecule microarray, 635/667 nm fluorescence (AID 1140); conditions: WGA-A647 binding, 635 nm fluorescence, higher = more signal;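 further: score merges 667 nm feature emission with signal to noise over triplicate slides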
[9] = target: Luciferin 4-monooxygenase (Photinus pyralis) (UniProt P08659); assay: firefly luciferase enzyme inhibitors, primary screen, biochemical, luminescence, purified enzyme, 2006 set (AID 1141); conditions: SteadyGlo luminescence, 30 min, higher = more signal, called active from +8 up or from −8 down;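 further: cell-free assay with purified firefly luciferase at 100 ng per well in PBS; test concentration not given here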
Chain of Luciferin 4-monooxygenase (Photinus pyralis) (P08659 whole entry, looked up): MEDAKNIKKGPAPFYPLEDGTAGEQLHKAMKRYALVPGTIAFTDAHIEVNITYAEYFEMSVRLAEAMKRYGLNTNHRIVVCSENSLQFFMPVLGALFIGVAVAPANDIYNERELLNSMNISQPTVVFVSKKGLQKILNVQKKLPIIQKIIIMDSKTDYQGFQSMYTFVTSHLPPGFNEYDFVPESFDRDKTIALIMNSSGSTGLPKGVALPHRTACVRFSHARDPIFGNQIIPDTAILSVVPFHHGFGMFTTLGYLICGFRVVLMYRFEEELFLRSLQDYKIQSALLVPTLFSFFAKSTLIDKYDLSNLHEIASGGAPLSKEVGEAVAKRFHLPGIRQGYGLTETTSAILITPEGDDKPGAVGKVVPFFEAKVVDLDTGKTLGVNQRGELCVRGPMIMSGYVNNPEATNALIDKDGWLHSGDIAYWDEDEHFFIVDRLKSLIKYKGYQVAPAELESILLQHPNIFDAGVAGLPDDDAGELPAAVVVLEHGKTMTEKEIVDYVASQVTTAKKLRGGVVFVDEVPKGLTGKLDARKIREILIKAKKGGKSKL

[10] = tested on: Wnt5a (protein binding on small-molecule microarray); assay: Wnt5a binders on small-molecule microarray, primary screen, biophysical, 635/667 nm fluorescence (AID 1142); conditions: 635 nm fluorescence, higher = more signal;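 further: fluorescence read at 667 nm with signal to noise per printed feature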
[11] = cell viability in Huh7 cells, primary screen, cytotoxicity control for HCV replication inhibitor project, CellTiter-Glo luminescence, basal, 48 h (AID 1143); conditions: Huh7 HCV replicon, higher = more signal, called active from +8 up or from −8 down;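 further: Huh7 hepatoma cells carrying a hepatitis C replication reporter with no stimulus; test concentration not given here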
[12] = P. aeruginosa biofilm formation inhibitors, primary screen, PAO1 strain, BacTiter-Glo luminescence, LB-PBS (AID 1144); conditions: 12 h, higher = more signal
[13] = CREB reporter modulators without forskolin, primary screen, cell-based, PC12, CRE-LacZ reporter, unstimulated (AID 1145); conditions: no forskolin, luminescence, 4.5 h, higher = more signal, called active from +8 up or from −8 down
[14] = CREB reporter modulators under forskolin, primary screen, cell-based, PC12, CRE-LacZ reporter, forskolin-stimulated (AID 1146); conditions: luminescence, 4.5 h, higher = more signal, called active from +8 up or from −8 down;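 further: PC12 cells with 6xCRE LacZ reporter stimulated by forskolin 10 µM; beta-galactosidase reporter signal reflecting CREB driven transcription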
[15] = target: Streptavidin (Streptomyces avidinii) (UniProt P22629); assay: streptavidin binders on small-molecule microarray, primary screen, artefact control for SMM compound annotation, biophysical, 635/667 nm fluorescence (AID 1147); conditions: streptavidin binding, higher = more signal;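 further: signal reflects streptavidin binding to arrayed compounds as a control protein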
Chain of Streptavidin (Streptomyces avidinii) (P22629 whole entry, looked up): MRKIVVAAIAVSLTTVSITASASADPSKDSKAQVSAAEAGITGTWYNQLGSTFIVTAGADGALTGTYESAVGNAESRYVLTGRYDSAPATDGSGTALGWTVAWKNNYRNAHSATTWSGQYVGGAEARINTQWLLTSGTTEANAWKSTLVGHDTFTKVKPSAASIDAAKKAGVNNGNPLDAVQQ

[16] = small-molecule binders of probe aInhba, primary screen, biochemical, small-molecule microarray, 635/667 nm fluorescence (AID 1148); conditions: higher = more signal;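 further: score merges 667nm spot fluorescence with signal-to-noise for antibody binding to printed compounds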
Torsin-1A (Homo sapiens) [17] = target: Torsin-1A (Homo sapiens) (UniProt O14656); assay: torsin A binders from cell lysate, primary screen, small-molecule microarray, wild-type, 635/667 nm (AID 1149); conditions: COS7 hTOR1A-WT lysate, 635 nm fluorescence, higher = more signal
Chain of Torsin-1A (Homo sapiens) (O14656 whole entry, looked up): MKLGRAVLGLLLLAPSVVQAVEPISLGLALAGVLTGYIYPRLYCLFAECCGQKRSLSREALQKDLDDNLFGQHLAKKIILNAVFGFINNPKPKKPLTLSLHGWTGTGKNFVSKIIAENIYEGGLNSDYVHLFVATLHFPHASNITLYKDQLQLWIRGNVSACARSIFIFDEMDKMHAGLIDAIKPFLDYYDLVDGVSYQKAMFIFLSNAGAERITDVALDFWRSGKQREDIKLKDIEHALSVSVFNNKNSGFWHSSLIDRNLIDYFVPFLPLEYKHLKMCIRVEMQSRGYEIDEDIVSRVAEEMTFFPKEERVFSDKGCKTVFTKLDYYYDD

Torsin-1A (Homo sapiens) [18] = target: Torsin-1A (Homo sapiens) (UniProt O14656); assay: small-molecule binders of mutant TOR1A in lysate, primary screen, cell lysate, small-molecule microarray, COS7 lysate, 635/667 nm fluorescence (AID 1150); conditions: COS7 hTOR1A mutant lysate, 635 nm fluorescence, higher = more signal;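 further: score pools 667 nm emission and signal to noise measuring lysate protein binding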
[19] = tested on: Sonic hedgehog protein (Shh); assay: small-molecule binders of Shh protein, primary screen, biochemical, small-molecule microarray, 635/667 nm fluorescence (AID 1151); conditions: small-molecule microarray binding, 635 nm fluorescence; higher = more signal;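 further: Shh protein binding to compounds spotted on small-molecule microarray slides; score combines spot fluorescence intensity with signal-to-noise across triplicate slides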

| Structure (SMILES) | composite z-score [1] | composite z-score [2] | composite z-score [3] | composite z-score [4] | composite z-score [5] | composite z-score [6] | z-score [7] | composite z-score (Lefty1) | composite z-score [8] | z-score [9] | composite z-score [10] | z-score [11] | z-score [12] | z-score [13] | z-score [14] | composite z-score [15] | composite z-score [16] | composite z-score (Torsin-1A (Homo sapiens) [17]) | composite z-score (Torsin-1A (Homo sapiens) [18]) | composite z-score [19] |
| --- | --- | --- | --- | --- | --- | --- | --- | --- | --- | --- | --- | --- | --- | --- | --- | --- | --- | --- | --- | --- |
| C=CCOC(=O)[C@@H]1[C@H]2C(=O)O[C@H](c3ccccc3)[C@H](c3ccccc3)N2[C@H](c2ccc(OCCOC(=O)[C@H]3C[C@H]4C(=O)NCC(=O)N4[C@H]3c3ccc(O)cc3)cc2)[C@@]12C(=O)Nc1ccc(I)cc12 | 1.24 | 1.19 | 0.701 | 0.732 | 1.27 | 1.39 | -1.1 | 1.06 | 0.665 | -0.483 (inactive) | 0.266 | -0.199 (inactive) | 0.22 (inactive) | -0.394 (inactive) | -0.732 (inactive) | 0.868 | -0.0163 | 1.11 | 0.854 | 1.81 |
| COc1ccccc1CN1C(=O)c2ccccc2[C@](Cc2ccccc2I)(C(=O)NCCCN(C)C)[C@@H]1c1ccc(CO)cc1 | 0.237 | 1.21 | 0.904 | 0.944 | 0.489 | 0.141 | -2.4 | 0.0523 | 0.0618 | -0.644 (inactive) | 0.168 | -5.84 (inactive) | 0.777 (inactive) | 3.31 (inactive) | 5.18 (inactive) | 0.956 | -0.187 | -0.26 | 0.409 | 0.814 |
| CCC[C@@H]1C=C(C(=O)OCC)[C@H](c2ccccc2)N1S(=O)(=O)c1ccc(C)cc1 | 0.796 | 1.14 | 0.898 | 0.979 | 0.947 | 0.538 | 2.03 | 0.565 | 1.2 | 1.41 (inactive) | 0.539 | -4.29 (inactive) | 1.18 (inactive) | -0.527 (inactive) | -0.578 (inactive) | 0.795 | 0.436 | 0.131 | 0.373 | 0.203 |
| CC(C)[C@@H](C(=O)O)n1cc(-c2ccccc2)nn1 | 0.808 | 1.14 | 0.866 | 0.924 | 0.098 | 0.112 | -0.138 | -0.0617 | 1.15 | 0.131 (inactive) | 0.0953 | 0.0466 (inactive) | 0.69 (inactive) | 0.251 (inactive) | 0.0824 (inactive) | 1.23 | 0.019 | 0.466 | 1.16 | 0.128 |

Reference: PubChem BioAssay
